# Screens deposited in PubChem by National Center for Advancing Translational Sciences (NCATS).
# The list is not random: actives were taken first. Their share in the collection is about 12%.
# PLK1 PBD block: qHTS for Inhibitors of PLK1-PDB (polo-like kinase 1 - polo-box domain): Primary Screen. Serine/threonine-protein kinase PLK1 (Homo sapiens), P53350. Plk1 PBD binding of FITC phosphopeptide, fluorescence polarization. AID 720504, 2013. 2.8% of 360,000 active. Potency, µM, most hits filed as inhibitors; note: series mostly up to about 57 µM; nearly all actives have a fitted effect of over 65% in size
# PI5P4Ka inh: qHTS for Inhibitors of phosphatidylinositol 5-phosphate 4-kinase (PI5P4K); max response, %; 1.2% of 330,000 active; PI5P4Kalpha enzyme, ADP-Glo luminescence, 60 min; hits give low values; AID 652105, 2013; active = max response of -50% or lower; inconclusive = between -30% and -50%; inactive = -30% or higher; note: value at the top dose of about 77 µM
#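 PI5P4Kalpha ADP-Glo assay; 5 microM ATP final; 60 min RT reaction; HEPES pH 7.4/EGTA/CHAPS, 5% DMSO; controls lacking substrate or enzyme; luminescent end-point.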
# JMJD2A Tudor inh: qHTS Assay for Inhibitors of JMJD2A-Tudor Domain; Lysine-specific demethylase 4A (Homo sapiens), O75164; AlphaScreen JMJD2A-Tudor / H3K4me3 peptide binding; Potency, µM (titrated, usually from 114 µM), actives largely listed as inhibitors; 4.4% of 390,000 active; AID 504339, 2011; note: nearly all actives have a fitted effect of over 50% in size
# G9a block: qHTS Assay for Inhibitors of Histone Lysine Methyltransferase G9a | Histone-lysine N-methyltransferase EHMT2 (Homo sapiens), Q96KQ7 | G9a H3K9 monomethylation, AlphaScreen, 2 h | Potency, µM (top dose mostly 102 µM), most hits filed as inhibitors | 8.8% of 350,000 active; note: nearly all actives have a fitted effect of over 75% in size
#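 Step 1: enzyme (final 20 nM) with compound, 15 min RT. Step 2: substrate peptide 500 nM and SAM 20 uM, 2 h RT. Step 3: anti-H3K9me1 antibody and AlphaScreen beads, 10 min, then plate read.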
# HP1b binding inh: HTS for Inhibitors of HP1-beta Chromodomain Interactions with Methylated Histone Tails; 0.56% of 390,000 active; Chromobox protein homolog 1 (Homo sapiens), P83916; AlphaScreen HP1-beta / biotin-H3K9me3 peptide binding; Potency, µM (highest dose often 114 µM), usual class: inhibitors; note: nearly all actives have a fitted effect of over 70% in size
#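 AlphaScreen: HP1-beta (50 nM) preformed 30 min with biotin-H3(1-18)K9me3 peptide (50 nM) in PBS pH 7.4, 0.01% Tween-20. Compound added for 30 min at RT, then streptavidin donor/nickel chelate acceptor beads (10 ug/mL) for 30 min.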
# BAZ2B inh: qHTS Assay for Inhibitors of BAZ2B; Bromodomain adjacent to zinc finger domain protein 2B (Homo sapiens), Q9UIF8; AlphaScreen BAZ2B-H3K14Ac peptide displacement; Potency, µM (top dose mostly 114 µM), most hits filed as inhibitors; 4.4% of 360,000 active; AID 504333, 2011; note: nearly all actives have a fitted effect of over 60% in size
# Target sequence (Q9UIF8 whole entry, looked up, the tested form may be a part): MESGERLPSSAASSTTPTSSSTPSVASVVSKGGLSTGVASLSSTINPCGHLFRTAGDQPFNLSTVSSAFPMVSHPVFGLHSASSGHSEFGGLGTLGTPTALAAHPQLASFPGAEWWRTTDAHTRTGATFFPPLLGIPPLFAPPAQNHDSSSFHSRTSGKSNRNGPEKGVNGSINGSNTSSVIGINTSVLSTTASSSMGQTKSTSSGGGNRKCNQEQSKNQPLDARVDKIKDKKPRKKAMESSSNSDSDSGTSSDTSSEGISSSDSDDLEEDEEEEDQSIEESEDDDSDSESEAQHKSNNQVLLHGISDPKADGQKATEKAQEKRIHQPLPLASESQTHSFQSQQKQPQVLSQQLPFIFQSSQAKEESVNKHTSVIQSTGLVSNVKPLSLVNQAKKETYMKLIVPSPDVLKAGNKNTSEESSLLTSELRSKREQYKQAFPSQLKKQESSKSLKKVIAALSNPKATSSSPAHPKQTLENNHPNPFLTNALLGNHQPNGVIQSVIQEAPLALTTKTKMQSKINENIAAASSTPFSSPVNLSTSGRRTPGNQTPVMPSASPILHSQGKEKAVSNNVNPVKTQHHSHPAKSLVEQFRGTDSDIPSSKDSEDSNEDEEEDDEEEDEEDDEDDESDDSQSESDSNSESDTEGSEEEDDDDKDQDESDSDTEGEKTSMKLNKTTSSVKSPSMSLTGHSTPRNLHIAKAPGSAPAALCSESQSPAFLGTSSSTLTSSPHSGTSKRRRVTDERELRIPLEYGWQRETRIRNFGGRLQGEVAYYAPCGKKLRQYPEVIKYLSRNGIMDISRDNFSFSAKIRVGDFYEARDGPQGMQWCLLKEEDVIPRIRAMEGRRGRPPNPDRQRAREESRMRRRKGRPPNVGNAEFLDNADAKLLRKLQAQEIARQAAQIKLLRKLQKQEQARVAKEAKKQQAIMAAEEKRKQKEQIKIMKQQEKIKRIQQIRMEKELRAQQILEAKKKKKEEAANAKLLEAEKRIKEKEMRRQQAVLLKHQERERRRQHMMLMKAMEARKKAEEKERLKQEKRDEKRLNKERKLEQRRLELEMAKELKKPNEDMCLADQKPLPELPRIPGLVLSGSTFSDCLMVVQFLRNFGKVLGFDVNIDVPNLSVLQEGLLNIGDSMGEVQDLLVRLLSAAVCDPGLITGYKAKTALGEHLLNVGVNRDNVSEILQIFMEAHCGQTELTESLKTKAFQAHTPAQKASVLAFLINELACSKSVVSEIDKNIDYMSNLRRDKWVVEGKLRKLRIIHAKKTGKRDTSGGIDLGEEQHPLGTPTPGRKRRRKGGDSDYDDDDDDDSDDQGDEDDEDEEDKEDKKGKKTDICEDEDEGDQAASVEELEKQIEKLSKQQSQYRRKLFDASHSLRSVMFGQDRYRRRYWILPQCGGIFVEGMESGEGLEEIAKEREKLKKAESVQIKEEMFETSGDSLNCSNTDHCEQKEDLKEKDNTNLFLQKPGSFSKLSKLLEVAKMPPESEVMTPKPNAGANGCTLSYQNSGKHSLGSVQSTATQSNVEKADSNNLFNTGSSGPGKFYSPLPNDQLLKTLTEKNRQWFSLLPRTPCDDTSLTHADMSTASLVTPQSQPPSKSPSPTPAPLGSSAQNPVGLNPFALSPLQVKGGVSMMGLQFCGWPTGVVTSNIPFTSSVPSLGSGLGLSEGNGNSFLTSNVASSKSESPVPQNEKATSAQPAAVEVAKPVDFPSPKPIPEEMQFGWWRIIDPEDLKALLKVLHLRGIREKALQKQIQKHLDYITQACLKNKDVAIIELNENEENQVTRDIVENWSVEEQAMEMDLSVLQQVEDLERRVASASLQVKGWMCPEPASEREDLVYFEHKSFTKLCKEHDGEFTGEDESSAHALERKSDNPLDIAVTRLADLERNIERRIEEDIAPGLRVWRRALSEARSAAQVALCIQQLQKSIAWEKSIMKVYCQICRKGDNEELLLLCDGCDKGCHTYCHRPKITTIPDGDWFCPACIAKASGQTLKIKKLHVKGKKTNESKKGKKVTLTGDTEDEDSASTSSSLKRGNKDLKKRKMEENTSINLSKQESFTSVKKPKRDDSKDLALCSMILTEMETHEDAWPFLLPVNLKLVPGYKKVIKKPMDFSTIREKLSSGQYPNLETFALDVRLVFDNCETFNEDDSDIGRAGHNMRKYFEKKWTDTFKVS
#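 Multi-concentration screen (max 110 uM) measuring displacement of acetylated histone H3 peptide from BAZ2B by AlphaScreen, using 50 nM protein, 50 nM peptide and 10 ug/mL streptavidin donor plus Ni-chelate acceptor beads.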
# Numbers stand for hits; – = inactive; ? = inconclusive; · = not tested or not shown; [ ] = another dose, or the depositor's remark. Unless noted, calls come from the whole dose curve; as a rule, active = well fitted curve in the direction sought with a large enough effect; inconclusive = small, poorly fitted or top-dose-only effect, or another doubt; inactive = no such curve, though single readings can be large; an effect the other way counts as inactive or inconclusive.
SMILES,PLK1 PBD block,PI5P4Ka inh,JMJD2A Tudor inh,G9a block,HP1b binding inh,BAZ2B inh
CCOc1cc(/C=C(\C#N)C(N)=O)ccc1OCc1c(C)no[n+]1[O-],–,–,–,–,–,–
COc1ccc(Cl)cc1N=Cc1c(O)cc(C)oc1=O,–,·,–,·,–,·
CC(/C=N/NC(=S)Nc1cccc(S(=O)(=O)N(C)C)c1)c1ccccc1 (centres undefined),?,–,20µM,8.9µM,–,–
O=C(c1ccco1)N1CCN(Cc2cccc3ccccc23)CC1,–,–,22.4µM,14.1µM,22.4µM,20µM
CCOc1ccc(C(=O)C(C)OC(=O)Cn2[nH]c(=O)c3ccccc3c2=O)cc1 (centres undefined),–,–,–,·,–,–
COc1ccc(OCc2nc3c4cc(OC)c(OC)cc4nc(=S)n3[nH]2)cc1,–,–,–,1µM,–,–
COC(=O)n1c(=S)oc2cc(Cl)ccc21,·,·,·,2.51µM,·,–
CN1C(=O)CC(Sc2ccccc2C(=O)O)C1=O (centres undefined),–,·,–,–[12.7 µM],–,–
Cc1ccc(C(OCC(O)CN2CCCCC2)c2ccccc2)cc1 (centres undefined),–,–,–,–,–,–
CCCCOC(=O)C(C)Sc1n[nH]c(=O)[nH]c1=O (centres undefined),27µM,–,–,–,–,–
O=S(=O)(c1ccc(F)cc1)N1CCN(CC(O)COCc2ccccc2)CC1 (centres undefined),–,–,5.62µM,·,?,·
O=C(CN1CCN(c2ccc(O)cc2)CC1)Nc1cc([N+](=O)[O-])ccc1Cl,–,–,?,5.6µM,–,?
COC(=O)/C=C1\OC(c2ccccc2)c2ccccc21 (centres undefined),–,–,·,·,·,·
O=C1C2C(C(=O)N1/N=C/c1cc([N+](=O)[O-])c(O)cc1O)C1C=CC2C12CC2 (centres undefined),?,-74.4,50.1µM,56.2µM,–,?
NC(=O)c1ccc(Nc2ccc([N+](=O)[O-])cc2[N+](=O)[O-])cc1,–,–,–,?,–,–
CC(C)CNC(=O)C(=O)NNC(=O)c1ccco1,–,–,–[11.4 µM],11µM,–,?
COc1ccccc1NC(=O)Nc1cc(F)ccc1F,–,–,–,–,–,–
COc1ccc(Cc2c(C(C)(C)C)nc3ccc(Cl)cn23)c(C)c1,–,–,·,·,·,·
COc1cccc(NC(=O)CSC2=Nc3ccccc3N=C(c3ccc(F)cc3)C2)c1,·,·,–,–,–,?
O=C(N/N=C/c1ccccn1)c1cccs1,–,–,?,–,–,32µM
CCOCc1cnc(C)nc1NCC(=O)c1c(C)n(C)c2ccc(OC)cc12,–,–,–,14.1µM,–,50.1µM
CN1CCN(C(=O)c2ccc3c(=O)n(Cc4ccco4)c(=S)[nH]c3c2)CC1,–,·,13µM,45µM,–,–
Cc1ccc(C)c(N2CCN(C(=O)c3ccc4c(c3)c(C)c(C)n4C)CC2)c1,–,–,44.7µM,31.6µM,?,35.5µM
COCCn1c(C)cc(C(=O)COC(=O)c2c(C)nn(Cc3ccccc3)c2C)c1C,–,–,?,79µM,?,?
CN(C)CCNC(=O)COc1cccc(Cl)c1,–,–,–,22.4µM,–,?
SMILES,PLK1 PBD block,PI5P4Ka inh,JMJD2A Tudor inh,G9a block,HP1b binding inh,BAZ2B inh
Cc1ccc2oc(C(=O)Nc3sc4c(c3C(=O)NCc3ccccc3)CCCC4)cc(=O)c2c1,·,·,–,–,–,–
COc1ccc(Cl)cc1NC(=S)NNC(=O)c1cccs1,–,–,?,28.2µM,–,–
CC1=C(CC(=O)O)c2cc(F)ccc2/C1=C\c1ccc(S(C)(=O)=O)cc1,·,·,·,–[12.7 µM],·,·
CS(=O)(=O)c1nc(S(=O)(=O)c2ccc(Cl)cc2)c(NCc2ccccn2)s1,–,–,–,40µM,–,–
CCCCn1c(N2CCC(Cc3ccccc3)CC2)nc2c1c(=O)[nH]c(=O)n2C,–,–,50µM,?,?,?
Cc1ccc(-n2c(Cc3cccc4ccccc34)n[nH]c2=S)c(C)c1,–,–,–,?,–,–
CN=C1N(C)C[C@@H]2[C@@H]3C(=O)N(C)C(=O)[C@@H]3[C@](Cc3ccccc3)(C(=O)OC)N12,–,–,–,·,–,·
CCCCNC(=S)N1CCn2cccc2C1c1ccc(F)cc1 (centres undefined),–,–,–,?,–,–
CCOc1ccc(NC(=O)c2ccc(OC)cc2)cc1,–,·,–,·,–,–
COc1cc(OC)c2c(O)c3c(c(-c4c5c(c(O)c6c(OC)cc(OC)cc46)CO[C@@H](C)[C@H]5O)c2c1)[C@H](O)[C@H](C)OC3,21µM,-90,50µM,–[12.7 µM],?,45µM
Cc1oc(C)c2c(=O)ccc3c(c12)OC(N)=C(C#N)C3c1ccc(F)cc1 (centres undefined),?,?,–[11.4 µM],?,?,56µM
O=C(Nc1cccc(Cl)c1)c1cccc(N2C(=O)C3CC=CCC3C2=O)c1 (centres undefined),–,–,–,79µM,?,?
CCN=C1S/C(=C\c2cn(C(C)=O)nc2-c2ccccc2)C(=O)N1CC,–,·,–,–,–,–
COc1ccc(Cl)cc1Nc1nc(Cl)nc(NCCO)n1,–,–,·,·,·,·
Cn1cnnc1Sc1nc2ccccc2nc1NS(=O)(=O)c1ccccc1,–,·,–,50µM,–,?
CCN(CC)c1ccc(/C=N/N2C(C)CCCC2C)c(O)c1 (centres undefined),–,–,?,45µM,–,45µM
COc1ccc(-n2c(COc3ccc(Cl)cc3Cl)n[nH]c2=S)cc1,–,–,·,·,·,·
Cc1ccc(NC(=S)N(Cc2ccc(Br)cc2)Cc2ccc(C(=O)O)cc2)cc1C,?,–,–,45µM,–,–
Cc1cc(C(=O)N/N=C/c2ccc(-c3ccc([N+](=O)[O-])cc3C)o2)n[nH]1,–,–,–,–,–,–
CC(C)n1c(=S)[nH]c2c1c(=O)[nH]c(=O)n2C,–,-75.9,2µM,?,10µM,?
